The supplement of paper PMC8728848
This is one part of a sample in which the strongest signals are shown more often than they occur.

Experiments:
Assay in all cases: glycan array binding signal (z-score within array); higher = stronger binding
Conditions in all cases: glycan notation: IUPAC condensed, linker removed
[1] = target: Fuc(a1-2)Gal(b1-4)Glc
Summary of the method: (§1)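 From the Consortium for Functional Glycomics database, 3228 arrays were curated, keeping only those whose protein sequence was available. Binding is given as a within-array Z-score averaged across arrays sharing a protein sequence and across linkers. Negative Z-scores can be read as non-binding.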

[2] = target: Fuc(a1-2)Gal(b1-4)[Fuc(a1-3)]GlcNAc(b1-3)[Neu5Ac(a2-6)Gal(b1-4)GlcNAc(b1-6)]Gal(b1-4)Glc
Summary of the method: as §1

[3] = target: Fuc(a1-2)Gal6S(b1-4)Glc6S
Summary of the method: as §1

[4] = target: Fuc(a1-2)[GalNAc(a1-3)]Gal(b1-4)GlcNAc(b1-2)Man(a1-3)[Fuc(a1-2)[GalNAc(a1-3)]Gal(b1-4)GlcNAc(b1-2)Man(a1-6)]Man(b1-4)GlcNAc(b1-4)GlcNAc
Summary of the method: as §1

[5] = target: Fuc(a1-3)[Gal(b1-4)]GlcNAc(b1-3)Gal(b1-4)[Fuc(a1-3)]GlcNAc(b1-3)Gal(b1-4)[Fuc(a1-3)]GlcNAc
Summary of the method: as §1

[6] = target: Fuc(a1-3)[GalNAc(b1-4)]GlcNAc6S
Summary of the method: as §1

[7] = target: Gal(a1-3)Gal(b1-3)[Fuc(a1-4)]GlcNAc(b1-2)Man(a1-3)[Gal(a1-3)Gal(b1-3)[Fuc(a1-4)]GlcNAc(b1-2)Man(a1-6)]Man(b1-4)GlcNAc(b1-4)GlcNAc
Summary of the method: as §1

[8] = target: Gal(a1-3)Gal(b1-4)GlcNAc(b1-2)Man
Summary of the method: as §1

[9] = target: Gal(a1-3)Gal(b1-4)GlcNAc(b1-3)GalNAc
Summary of the method: as §1

[10] = target: Gal(a1-3)Gal(b1-4)GlcNAc(b1-6)GalNAc
Summary of the method: as §1

[11] = target: Gal(b1-3)Gal
Summary of the method: as §1

[12] = target: Gal(b1-3)GalNAc
Summary of the method: as §1

[13] = target: Gal(b1-3)GalNAc(a1-3)[Fuc(a1-2)]Gal(b1-4)GlcNAc
Summary of the method: as §1

[14] = target: Gal(b1-3)GlcNAc(a1-6)Gal(b1-4)GlcNAc
Summary of the method: as §1

[15] = target: Gal(b1-3)GlcNAc(b1-3)Gal(b1-3)GlcNAc
Summary of the method: as §1

[16] = target: Gal(b1-3)GlcNAc(b1-3)Gal(b1-4)GlcNAc(b1-2)[Gal(b1-3)GlcNAc(b1-3)Gal(b1-4)GlcNAc(b1-6)]Man(a1-6)[Gal(b1-3)GlcNAc(b1-3)Gal(b1-4)GlcNAc(b1-2)Man(a1-3)]Man(b1-4)GlcNAc(b1-4)[Fuc(a1-6)]GlcNAc
Summary of the method: as §1

[17] = target: Gal(b1-3)[Neu5Ac(a2-6)]GlcNAc(b1-4)Gal(b1-4)Glc
Summary of the method: as §1

[18] = target: Gal(b1-4)GlcNAc(b1-2)Man(a1-6)[Man(a1-3)]Man(b1-4)GlcNAc(b1-4)GlcNAc
Summary of the method: as §1

[19] = target: Gal(b1-4)GlcNAc(b1-2)[Gal(b1-4)GlcNAc(b1-6)]Man(a1-6)[Gal(b1-4)GlcNAc(b1-2)Man(a1-3)]Man(b1-4)GlcNAc(b1-4)[Fuc(a1-6)]GlcNAc
Summary of the method: as §1

[20] = target: Gal(b1-4)GlcNAc(b1-3)Gal(b1-4)Glc
Summary of the method: as §1

[21] = target: Gal(b1-4)GlcNAc(b1-3)Gal(b1-4)GlcNAc(b1-2)[Gal(b1-4)GlcNAc(b1-3)Gal(b1-4)GlcNAc(b1-6)]Man(a1-6)[Gal(b1-4)GlcNAc(b1-3)Gal(b1-4)GlcNAc(b1-2)Man(a1-3)]Man(b1-4)GlcNAc(b1-4)GlcNAc
Summary of the method: as §1

[22] = target: Gal(b1-4)GlcNAc(b1-3)Gal(b1-4)GlcNAc(b1-2)[Gal(b1-4)GlcNAc(b1-3)Gal(b1-4)GlcNAc(b1-6)]Man(a1-6)[Gal(b1-4)GlcNAc(b1-3)Gal(b1-4)GlcNAc(b1-2)Man(a1-3)]Man(b1-4)GlcNAc(b1-4)[Fuc(a1-6)]GlcNAc
Summary of the method: as §1

[23] = target: Gal(b1-4)GlcNAc(b1-3)Gal(b1-4)GlcNAc(b1-3)Gal(b1-4)GlcNAc(b1-2)Man(a1-3)[Gal(b1-4)GlcNAc(b1-3)Gal(b1-4)GlcNAc(b1-3)Gal(b1-4)GlcNAc(b1-2)Man(a1-6)]Man(b1-4)GlcNAc(b1-4)GlcNAc
Summary of the method: as §1

[24] = target: Gal(b1-4)GlcNAc(b1-3)Gal(b1-4)GlcNAc(b1-3)Gal(b1-4)GlcNAc(b1-3)Gal(b1-4)GlcNAc(b1-3)Gal(b1-4)GlcNAc(b1-2)[Gal(b1-4)GlcNAc(b1-3)Gal(b1-4)GlcNAc(b1-3)Gal(b1-4)GlcNAc(b1-3)Gal(b1-4)GlcNAc(b1-3)Gal(b1-4)GlcNAc(b1-6)]Man(a1-6)[Gal(b1-4)GlcNAc(b1-3)Gal(b1-4)GlcNAc(b1-3)Gal(b1-4)GlcNAc(b1-3)Gal(b1-4)GlcNAc(b1-3)Gal(b1-4)GlcNAc(b1-2)Man(a1-3)]Man(b1-4)GlcNAc(b1-4)[Fuc(a1-6)]GlcNAc
Summary of the method: as §1

[25] = target: Gal(b1-4)GlcNAc(b1-3)GalNAc
Summary of the method: as §1

[26] = target: Gal(b1-4)GlcNAc(b1-6)[Gal(b1-4)GlcNAc(b1-3)]GalNAc
Summary of the method: as §1

[27] = target: Gal3S(b1-4)Glc
Summary of the method: as §1

[28] = target: Gal6S(b1-4)GlcNAc6S
Summary of the method: as §1

[29] = target: GlcA(b1-3)Gal
Summary of the method: as §1

[30] = target: GlcA3S(b1-3)Gal(b1-4)GlcNAc(b1-3)Gal(b1-4)Glc
Summary of the method: as §1

[31] = target: GlcNAc(a1-4)Gal(b1-4)GlcNAc(b1-3)Gal(b1-4)[Fuc(a1-3)]GlcNAc(b1-3)Gal(b1-4)[Fuc(a1-3)]GlcNAc
Summary of the method: as §1

[32] = target: GlcNAc(b1-2)[GlcNAc(b1-6)]Man(a1-6)[GlcNAc(b1-2)Man(a1-3)]Man(b1-4)GlcNAc(b1-4)GlcNAc
Summary of the method: as §1

[33] = target: GlcNAc(b1-3)Gal(b1-3)GalNAc
Summary of the method: as §1

[34] = target: GlcNAc(b1-3)Gal(b1-4)GlcNAc(b1-3)Gal(b1-4)GlcNAc(b1-3)Gal(b1-4)GlcNAc(b1-2)Man(a1-3)[GlcNAc(b1-3)Gal(b1-4)GlcNAc(b1-3)Gal(b1-4)GlcNAc(b1-3)Gal(b1-4)GlcNAc(b1-2)Man(a1-6)]Man(b1-4)GlcNAc(b1-4)GlcNAc
Summary of the method: as §1

[35] = target: GlcNAc(b1-3)Gal(b1-4)GlcNAc(b1-3)Gal(b1-4)GlcNAc(b1-3)Gal(b1-4)GlcNAc(b1-2)[GlcNAc(b1-3)Gal(b1-4)GlcNAc(b1-3)Gal(b1-4)GlcNAc(b1-3)Gal(b1-4)GlcNAc(b1-6)]Man(a1-6)[GlcNAc(b1-3)Gal(b1-4)GlcNAc(b1-3)Gal(b1-4)GlcNAc(b1-3)Gal(b1-4)GlcNAc(b1-2)Man(a1-3)]Man(b1-4)GlcNAc(b1-4)[Fuc(a1-6)]GlcNAc
Summary of the method: as §1

[36] = target: GlcNAc(b1-3)Man
Summary of the method: as §1

[37] = target: GlcNAc(b1-4)GlcNAc
Summary of the method: as §1

[38] = target: Kdn(a2-3)Gal(b1-4)[Fuc(a1-3)]GlcNAc
Summary of the method: as §1

[39] = target: Man(a1-3)[Man(a1-6)]Man(a1-6)[Man(a1-3)]Man(b1-4)GlcNAc(b1-4)GlcNAc
Summary of the method: as §1

[40] = target: Neu5Ac(a2-3)Gal(b1-4)GlcNAc(b1-3)Gal(b1-4)GlcNAc
Summary of the method: as §1

[41] = target: Neu5Ac(a2-3)Gal(b1-4)GlcNAc(b1-3)Gal(b1-4)GlcNAc(b1-6)[Gal(b1-3)]GalNAc
Summary of the method: as §1

[42] = target: Neu5Ac(a2-6)Gal(b1-4)GlcNAc(b1-2)[Neu5Ac(a2-6)Gal(b1-4)GlcNAc(b1-4)]Man(a1-3)[GlcNAc(b1-4)][Neu5Ac(a2-6)Gal(b1-4)GlcNAc(b1-2)[Neu5Ac(a2-6)Gal(b1-4)GlcNAc(b1-6)]Man(a1-6)]Man(b1-4)GlcNAc(b1-4)GlcNAc
Summary of the method: as §1

[43] = target: Neu5Ac(a2-6)Gal(b1-4)GlcNAc(b1-3)Gal(b1-4)GlcNAc(b1-3)[Neu5Ac(a2-6)Gal(b1-4)GlcNAc(b1-3)Gal(b1-4)GlcNAc(b1-6)]GalNAc
Summary of the method: as §1

[44] = target: Neu5Ac(a2-6)Gal(b1-4)GlcNAc(b1-6)GalNAc
Summary of the method: as §1

[45] = target: Neu5Ac(a2-6)Gal(b1-4)GlcNAc6S
Summary of the method: as §1

[46] = target: Neu5Ac(a2-8)Neu5Ac(a2-8)Neu5Ac(a2-3)[GalNAc(b1-4)]Gal(b1-4)Glc
Summary of the method: as §1

[47] = target: Neu5Ac(a2-8)Neu5Ac(a2-8)Neu5Ac(a2-8)Neu5Ac(a2-3)[GalNAc(b1-4)]Gal(b1-4)Glc
Summary of the method: as §1

[48] = target: Neu5Ac(a2-8)Neu5Gc(a2-3)Gal(b1-4)GlcNAc
Summary of the method: as §1

B1: PX14351B-bth-512-36-512 (Bacteroides thetaiotaomicron) (protein)
chain: ASETQQWKTLEDTRSALMGVYGLTRAALADNNTHWICGDLRKGDFTVYKRSDLQAVSDNELNKPYDLLKKVSNWRRFYAVINAASVFMEKAPRTVELDRSYSEQNLKYDIAQVRALRAFAYFYMVRIWGDVPLVTYSYDNGTFPSMPRTDAQTVLSYAKAELLTAIEDLPYQYGTQTNLYYGSYGAQWQGKLFNKLSAYSVLAHICAWQGNYAEAETYSAFIIDHASEINAKYTSIADLTSETGLFYSNASVKGSRILGFNFAHNDNEATQSGHLEQLTLAYPLVQKSYPEIYISKDSLFSIFTNFDDLRFGIIDTIKYSSYYVQNLNEETPVFSKIKIIQDGSAKDNDFGVFGSSIVFTRLEDITLLRAEALCALNRSTEAVSYLNMIRTNRGLREVSFKKDFGNNRESLIAEIFEERRRELMGEGWRWYDLVRRQKLMKDNEAFLRLISSGGIYWPVSEDIITANSQIEQNEFWK
glycan array binding signal (z-score) [1]: -0.31 | glycan array binding signal (z-score) [2]: -0.143 | glycan array binding signal (z-score) [3]: -0.262 | glycan array binding signal (z-score) [4]: 1.76 | glycan array binding signal (z-score) [5]: 0.19 | glycan array binding signal (z-score) [6]: -0.185 | glycan array binding signal (z-score) [7]: 17.9 | glycan array binding signal (z-score) [8]: -0.075 | glycan array binding signal (z-score) [9]: 0.527 | glycan array binding signal (z-score) [10]: -0.314 | glycan array binding signal (z-score) [11]: -0.39 | glycan array binding signal (z-score) [12]: -0.25 | glycan array binding signal (z-score) [13]: 0.364 | glycan array binding signal (z-score) [14]: 0.113 | glycan array binding signal (z-score) [15]: -0.074 | glycan array binding signal (z-score) [16]: 9.18 | glycan array binding signal (z-score) [17]: -0.273 | glycan array binding signal (z-score) [18]: -0.288 | glycan array binding signal (z-score) [19]: 2.5 | glycan array binding signal (z-score) [20]: -0.34 | glycan array binding signal (z-score) [21]: 0.755 | glycan array binding signal (z-score) [22]: 2.73 | glycan array binding signal (z-score) [23]: 3.44 | glycan array binding signal (z-score) [24]: 2.11 | glycan array binding signal (z-score) [25]: -0.256 | glycan array binding signal (z-score) [26]: 1.91 | glycan array binding signal (z-score) [27]: -0.16 | glycan array binding signal (z-score) [28]: -0.34 | glycan array binding signal (z-score) [29]: -0.428 | glycan array binding signal (z-score) [30]: -0.114 | glycan array binding signal (z-score) [31]: -0.049 | glycan array binding signal (z-score) [32]: -0.115 | glycan array binding signal (z-score) [33]: -0.128 | glycan array binding signal (z-score) [34]: -0.068 | glycan array binding signal (z-score) [35]: 0.033 | glycan array binding signal (z-score) [36]: -0.006 | glycan array binding signal (z-score) [37]: -0.165 | glycan array binding signal (z-score) [38]: -0.287 | glycan array binding signal (z-score) [39]: -0.271 | glycan array binding signal (z-score) [40]: -0.265 | glycan array binding signal (z-score) [41]: 0.652 | glycan array binding signal (z-score) [42]: 0.217 | glycan array binding signal (z-score) [43]: -0.33 | glycan array binding signal (z-score) [44]: 0.191 | glycan array binding signal (z-score) [45]: -0.355 | glycan array binding signal (z-score) [46]: -0.362 | glycan array binding signal (z-score) [47]: 1.91 | glycan array binding signal (z-score) [48]: 4.31
